The whole screen tested about 350,000 compounds, of which about 5,500 (1.6%) were called active.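 Rule for the calls: active = significant combined selectivity score with lowered wild-type GFP, culture density cut under 30%, mutant RFP and density less affected; inactive = any of these conditions unmet.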 The entries come from a sample that favours actives as a whole.

The test in a line: GFP drop in mixed WT/humanized-ribosome E. coli culture – GFP/RFP fluorescence, OD600, single point, bacterial rRNA inhibitor project, primary screen (AID 720706). As to conditions: E. coli WT GFP vs humanized-ribosome RFP mutants, 24 h; GFP signal change (wild-type ribosome): stronger effect = lower value, DMSO median 0, no signal -100; OD600 change: measured here: OD600 growth, DMSO median 0, no signal -100; RFP signal change: measured here: RFP humanized mutant strains, DMSO median 0, no signal -100, concentration not given here.
For `N#CC1=C(N)Oc2n[nH]c(CSc3ccccc3)c2C12C(=O)Nc1ccccc12` (centres undefined), the GFP signal change (wild-type ribosome) was -4.64% (inactive), the OD600 change turned out to be -0.706% and the RFP signal change was determined as 2.2%.

Consider `COc1ccccc1CNC(=O)C[C@@H]1C[C@H]2c3cc(NC(=O)CN(C)C)ccc3O[C@H]2[C@@H](CO)O1`, for which the GFP signal change (wild-type ribosome) is 0.305% (inactive), the OD600 change worked out at -4.08% and the RFP signal change amounted to -3.75%.

Consider `CC1CN(C(=S)Nc2ccc(Br)cc2Cl)CC(C)O1` (centres undefined), for which the GFP signal change (wild-type ribosome) is 0.789% (inactive), the OD600 change was 0.865% and the RFP signal change was -2.8%.

Consider `CCN(CC)CCNC(=O)c1ccc(NC(=O)c2c(F)cccc2Cl)cc1`, for which the GFP signal change (wild-type ribosome) is 7.17% (inactive), the OD600 change was -3.78% and the RFP signal change was determined as -0.531%.

For the molecule `Cc1ccc(S(=O)(=O)N2CCN(C(=O)c3cccs3)CC2)cc1`, the GFP signal change (wild-type ribosome) was 0.592% (inactive), the OD600 change was -2.53% and the RFP signal change turned out to be -0.742%.

As for `CO[C@@H]1CN(C)C(=O)c2cc(NC(=O)C3CCCC3)ccc2OC[C@@H](C)N(C(=O)Nc2ccc(C(F)(F)F)cc2)C[C@H]1C`, the GFP signal change (wild-type ribosome) was -37.8% (active), the OD600 change was determined as -17.8% and the RFP signal change amounted to -5.86%.

Regarding `COCC(=O)Nc1ccc2c(c1)[C@H]1C[C@H](CC(=O)NCc3ccccn3)O[C@H](CO)[C@H]1O2`, the GFP signal change (wild-type ribosome) is -0.801% (inactive), the OD600 change was -4.21% and the RFP signal change was -2.1%.

With `C[C@H](O)C#Cc1ccc2c(c1)O[C@H](CN(C)Cc1cccnc1)[C@@H](C)CN([C@H](C)CO)S2(=O)=O`, the GFP signal change (wild-type ribosome) is -1.81% (inactive), the OD600 change was 5.84% and the RFP signal change turned out to be -2.32%.

Regarding `Cc1nn(-c2ccccc2)c(C)c1/C=C/C(=O)OC(C)C(N)=O` (centres undefined), the GFP signal change (wild-type ribosome) is 0.439% (inactive), the OD600 change worked out at -2.9% and the RFP signal change was -0.31%.

`CC(=O)/C(=N\Nc1ccc(Cl)cc1Cl)Sc1cccc2cccnc12`: the GFP signal change (wild-type ribosome) was -8.55% (inactive), the OD600 change came to -0.275% and the RFP signal change was -1.79%.

With `O=C(Nc1ccc(C(F)(F)F)cc1)N[C@@H]1CC[C@H](CCNC(=O)c2ccccc2F)O[C@@H]1CO`, the GFP signal change (wild-type ribosome) was -6.45% (inactive), the OD600 change was found to be -10.8% and the RFP signal change was 3.96%.

For the molecule `C/C=C/c1ccc2c(c1)O[C@H](CN(C)C(=O)Cc1ccncc1)[C@@H](C)CN([C@@H](C)CO)S2(=O)=O`, the GFP signal change (wild-type ribosome) was -0.815% (inactive), the OD600 change was -5.29% and the RFP signal change is 0.444%.

`COCCNc1nc(Nc2ccccc2Cl)c2sc(-c3ccccc3)cc2n1`: the GFP signal change (wild-type ribosome) is -0.73% (inactive), the OD600 change was 28.1% and the RFP signal change was determined as -2.05%.

Consider `CCN(CC)CCN(C(=O)c1cc(Cl)sc1Cl)c1nc2cc3c(cc2s1)OCO3`, for which the GFP signal change (wild-type ribosome) is 4.27% (inactive), the OD600 change was found to be -1.1% and the RFP signal change is -0.673%.

`Cc1noc(C)c1NC(=O)Nc1ccc2c(c1)C(=O)N([C@H](C)CO)C[C@@H](C)[C@H](CN(C)Cc1ccncc1)O2`: the GFP signal change (wild-type ribosome) is 0.165% (inactive), the OD600 change was determined as 5.53% and the RFP signal change was determined as -0.035%.

On to `O=S(=O)(Nc1ccc(OC(F)(F)F)cc1)c1cccc2nonc12`, for which the GFP signal change (wild-type ribosome) was -39% (active), the OD600 change is -15.7% and the RFP signal change was -10.9%.

For `O=C(COC(=O)C1CCCO1)Nc1nc(-c2ccc(F)cc2)cs1` (centres undefined), the GFP signal change (wild-type ribosome) was -5.81% (inactive), the OD600 change is -14.9% and the RFP signal change stood at -1.04%.

In the case of `CCCN(C)C[C@H]1OCCCC[C@H](C)Oc2ccc(NS(=O)(=O)c3ccc(C)cc3)cc2C(=O)N([C@@H](C)CO)C[C@H]1C`, the GFP signal change (wild-type ribosome) is -0.746% (inactive), the OD600 change came out at -1.7% and the RFP signal change was -0.147%.

In the case of `CC(C)(C)NC(=O)NC(=O)COC(=O)Cc1ccc(Cl)cc1Cl`, the GFP signal change (wild-type ribosome) was -19.2% (active), the OD600 change is -0.7% and the RFP signal change is -0.643%.

For `CNC(=O)c1ccsc1NC(=O)c1ccc(S(=O)(=O)N2CCc3ccccc32)cc1`, the GFP signal change (wild-type ribosome) was -14% (active), the OD600 change is -3.21% and the RFP signal change was determined as -0.575%.

`C[C@@H]1CCCCO[C@H](CN(C)S(=O)(=O)c2ccccc2)[C@@H](C)CN([C@H](C)CO)C(=O)c2cc(NC(=O)Nc3ccc(F)cc3)ccc2O1`: the GFP signal change (wild-type ribosome) is 4.23% (inactive), the OD600 change was 5.59% and the RFP signal change was -0.807%.

As for `COc1ccccc1CNC(=O)C[C@@H]1CC[C@@H]2[C@@H](COc3ccc(NC(=O)Nc4ccc(F)c(F)c4)cc3C(=O)N2C)O1`, the GFP signal change (wild-type ribosome) was -9.44% (inactive), the OD600 change was -10.3% and the RFP signal change was found to be -1.71%.

Turning to `CCCNC(=O)N(C)C[C@@H]1Oc2ncc(-c3ccccc3F)cc2C(=O)N([C@@H](C)CO)C[C@H]1C`, the GFP signal change (wild-type ribosome) was 0.96% (inactive), the OD600 change was 11.5% and the RFP signal change is -3.35%.

As for `COc1ccc(S(=O)(=O)N(C)C[C@@H]2Oc3ccc(NC(=O)CCC(F)(F)F)cc3C(=O)N([C@@H](C)CO)C[C@@H]2C)cc1`, the GFP signal change (wild-type ribosome) was 2.48% (inactive), the OD600 change is 3.34% and the RFP signal change turned out to be -0.798%.

`CN(Cc1ccccc1)C(=O)CSc1nc2ccccc2[nH]1`: the GFP signal change (wild-type ribosome) was -2.78% (inactive), the OD600 change amounted to 2.36% and the RFP signal change is -0.812%.

Consider `O=C1COc2ccc(C(=O)COC(=O)C3CC(O)CN3S(=O)(=O)c3ccc(Cl)cc3)cc2N1` (centres undefined), for which the GFP signal change (wild-type ribosome) was -11.8% (inactive), the OD600 change was -8.3% and the RFP signal change was 1.61%.

As to `CCOc1ccc(NS(=O)(=O)c2ccc(C)c(C(N)=O)c2)cc1`, the GFP signal change (wild-type ribosome) is 2.05% (inactive), the OD600 change was 7.61% and the RFP signal change amounted to 0.34%.

On to `O=[N+]([O-])c1cc(Br)c(O)c(/C=N/Nc2nc3ccccc3s2)c1`, for which the GFP signal change (wild-type ribosome) is -26.6% (active), the OD600 change is -18.1% and the RFP signal change is 3.75%.

As to `O=C(c1ccccc1)N1CC(=O)N2[C@@H](CO)[C@H](c3ccc(C#CCC4CCCC4)cc3)[C@@H]2C1`, the GFP signal change (wild-type ribosome) is -0.385% (inactive), the OD600 change was found to be 4.12% and the RFP signal change is 15.8%.

Turning to `CCOC(=O)C(C)n1nc(-c2ccccc2)c2ccccc2c1=O` (centres undefined), the GFP signal change (wild-type ribosome) was 2% (inactive), the OD600 change came out at 4.27% and the RFP signal change was -0.337%.

Take `CC(NC(=O)Nc1ccc2c(c1)OCO2)c1ccncc1` (centres undefined): the GFP signal change (wild-type ribosome) is 13.1% (inactive), the OD600 change stood at 4.68% and the RFP signal change is 1.46%.

With `Nc1ccccc1Sc1ccc(C(F)(F)F)cc1[N+](=O)[O-]`, the GFP signal change (wild-type ribosome) was -36.7% (active), the OD600 change is -4.9% and the RFP signal change was -9.75%.

Take `Cc1cccc(NS(=O)(=O)c2ccc(-c3cnc(C4CC4)o3)cc2)c1`: the GFP signal change (wild-type ribosome) was -8.12% (inactive), the OD600 change is -53.1% and the RFP signal change was 16.8%.

The record behind these values is PubChem BioAssay AID720706 (Broad Institute, 2013).
